# Assay outcomes from PubChem.
# AID923: qHTS Assay for Allosteric/Competitive Inhibitors of Caspase-1: Spectroscopic Profiling in AFC Spectral Region; AID 923, 2007; compound fluorescence, AFC spectral region (405/520 nm); 75,000 compounds, 1.1% hits; Potency, µM (highest dose often 57.5 µM), without a hit: at the highest dose fluorescence increase, most hits filed as activators; also: potency is read from the fitted curve at half-maximal effect; 0% is about no effect
#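 Compound autofluorescence profiled at 405 nm ex/520 nm em during kinetic caspase 1 run (50 nM enzyme, 5 uM Ac-WEHD-AFC, HEPES pH 7.5, 10 mM DTT). Titration up to 57 uM; baseline from regression intercept, normalized to AFC standard curve.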
# HADH2 inhib: blocks human hydroxyacyl-CoA dehydrogenase type II | Q99714 | Potency, µM (doses to about 57.1 µM), inactives show at the top dose activity change, negative = inhibition, most hits filed as inhibitors | 73,000 compounds, 3.4% hits | recombinant HADH2, NADH fluorescence, beta-hydroxybutyryl-CoA; also: potency is read from the fitted curve at half-maximal effect; % is scaled to controls: 0 for no effect and ±100 for the full control effect; nearly all actives have a fitted effect of over 60% in size
# Target sequence (Q99714 whole entry, looked up, one chain of several): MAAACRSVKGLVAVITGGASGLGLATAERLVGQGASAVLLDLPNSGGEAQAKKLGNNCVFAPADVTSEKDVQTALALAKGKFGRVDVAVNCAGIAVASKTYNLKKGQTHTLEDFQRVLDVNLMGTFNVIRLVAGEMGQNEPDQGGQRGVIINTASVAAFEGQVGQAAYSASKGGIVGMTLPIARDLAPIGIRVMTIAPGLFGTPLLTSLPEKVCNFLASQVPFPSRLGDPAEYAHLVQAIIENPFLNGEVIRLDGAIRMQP
#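 NADH fluorescence (ex 360/em 450 nm) read every 30 s for 4 min; activity taken as last-minus-first time point difference. Enzyme 20 nM, NAD+ 1 mM, beta-hydroxybutyryl-CoA 90 uM, pH 9.0 Tris buffer.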
# CRE Fsk mod: CRE-bla signaling modulation under forskolin stimulation. CHO CRE-bla reporter (cAMP response element driving beta-lactamase), forskolin EC10, beta-lactamase ratio. Potency, µM (doses to about 38.2 µM), inactives show at the top dose activity change, negative = inhibition, actives largely listed as activators. 71,000 compounds, 2.5% hits. AID 662; active = well fitted activation curve with a large enough effect in the signal ratio, with a control signal flat, not every such curve was filed as active; inconclusive = small, poorly fitted or top-dose-only effect, or effect the other way, or a change in a side signal; the % refers to the signal ratio; also: potency is read from the fitted curve at half-maximal effect; % of control where 0% means no effect
#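 Modulation of forskolin-driven signalling is measured in CHO cells carrying a CRE-controlled beta-lactamase reporter. Cells are stimulated with EC10 NKH 477 in the presence of titrated compound for 3 h at 37 °C, then loaded with CCF4 for 2 h at room temperature.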
# A350 fluor: compounds fluorescent in Alexa 350 spectral region. max dye-equivalent concentration, M. AID 590. 59,000 compounds, 11% hits. Compound autofluorescence, 340/450 nm, Alexa 350 dye-equivalents; stronger effect = higher value; in the data active = max dye-equivalent concentration above about 10 nM; inconclusive = mostly about 1.1 nM to 9.6 nM
# 4MU fluor: compound fluoresces in the 4-MU spectral region; max dye-equivalent concentration, M; compound autofluorescence, 340/450 nm, 4-MU equivalents; stronger effect = higher value; 59,000 compounds, 11% hits; in the data active = max dye-equivalent concentration above about 10 nM; inconclusive = mostly about 1.1 nM to 9.6 nM
#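 Compounds in 100 mM Tris, pH 8.0, sat 15 min at room temperature before fluorescence was read at 340 nm excitation/450 nm emission; a per-plate six-point 4-MU standard curve converted signals to dye-equivalent concentration at each compound concentration.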
# HSD17B inhib: HSD17B dehydrogenase inhibition; Q99714; 75,000 compounds, 7.6% hits; recombinant HSD17B10, NADH fluorescence kinetic; AID 893; Potency, µM (top dose mostly 57.1 µM), without a hit: top-dose activity change, negative = inhibition, usual class: inhibitors;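 also: the protocol describes HADH2 (HSD17B10) and not the HSD17B4 of the title; potency is read from the fitted curve at half-maximal effect; % is scaled to controls: 0 for no effect and ±100 for the full control effect; nearly all actives have a fitted effect of over 70% in size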
#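 20 nM HADH2, pH 9.0 Tris/Tween; cpd preinc 15 min RT; start w/ 1 mM NAD+ + 90 uM b-hydroxybutyryl-CoA; kinetic fluor ex360/em450 q30s x 4 min; delta last-first.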
# * marks the source's active call; other numbers are inactive results; i = inactive; ? = inconclusive; . = no result shown; [ ] = another dose, or the depositor's remark. Most compounds without a hit are left out; they make up all but 14% or so of the library. Unless noted, calls follow the shape of the dose curve; as a rule, active = well fitted curve in the direction sought with a large enough effect; inconclusive = small, poorly fitted or top-dose-only effect, or another doubt; inactive = no such curve, though single readings can be large; an effect the other way counts as inactive or inconclusive.
SMILES,AID923,HADH2 inhib,CRE Fsk mod,A350 fluor,4MU fluor,HSD17B inhib
COCCNC(=O)C1(CC(C)C)C=CCN1C(=O)OC (stereo not given),0%,7%,-2%,.,.,-1%
CC(=O)c1cc2c(cc1NC(=O)CSc1nc3ccccc3o1)OCO2,-2%,33%,10%,7.7e-07M*,5.4e-07M*,20µM*
CCN(CC)CCN1C(=O)C(=O)/C(=C(/O)c2ccncc2)C1c1ccccc1F (stereo not given),0%,-2%,4%,1.8e-08M*,1.3e-08M*,1%
COc1ccccc1-c1cc(Nc2ccn[nH]2)ncn1,4%,16%,?,1.7e-08M*,1.5e-08M*,2%
CCOC(=O)N1CCN(C(=O)CCNS(=O)(=O)c2cc(Br)cnc2N)CC1,2%,4%,-10%,1.8e-08M*,1.9e-08M*,?
O=C1OC2(c3ccc(O)cc3Oc3cc(O)ccc32)c2c1c(-c1ccccc1)c(-c1ccccc1)c(-c1ccccc1)c2-c1ccccc1,-6%[11.5 µM],2µM*,?,1.2e-07M*,1.1e-07M*,4µM*
COc1ccc(Cn2c(=O)[nH]c3cc(C(=O)NCCCN4CCCCC4)ccc3c2=O)cc1,1%,-26%,-2%,3.4e-08M*,3.6e-08M*,32µM*
CCOCCCNC(=O)c1cc2c(-c3ccc(Cl)cc3)nn(C)c2s1,1%,-4%,2µM*,.,.,32µM*
CN[C@@H]1[C@H](O[C@@H]2O[C@H](CO)[C@@H](N)[C@H](O)[C@@H]2O)O[C@H]2C[C@@H](N)[C@@H](O[C@H]3[C@@H](O)[C@H](O)[C@H](N)C[C@@H]3N)O[C@H]2[C@H]1O,1%[25.7 µM],-4%[25.6 µM],0%[17.1 µM],i,i,2%[25.6 µM]
COc1cc2cc(CN(CCO)S(=O)(=O)c3ccccc3Cl)c(=O)[nH]c2cc1OC,13%,5%,?,3.3e-07M*,2.6e-07M*,25µM*
CCCC(=O)Nc1ccc2nc(SCC(=O)Nc3nccs3)sc2c1,0%,-17%,-6%,i,i,-12%
Cc1cc2nc(C)c(Cc3ccccc3)c(=O)n2[nH]1,2%,-22%,-8%,.,.,?
CS(=O)c1nc(-c2ccc(Br)cc2)cc(-c2ccccc2)c1C#N (stereo not given),0%,104%,15%,i,i,31%
COc1ccc(C(=O)Nc2ccccc2-c2nnn(CC(=O)NCc3ccco3)n2)cc1,1%,-29%,?,i,i,32µM*
CCc1c(C)c2ccc(OCC(=O)OC(C)C)c(C)c2oc1=O,-2%,25µM*,23%,?,i,32µM*
Cc1cc(SCC#N)n2nc(C)c(-c3ccccc3)c2n1,-3%,-2%,2.5µM*,i,i,-5%
COc1ccccc1N(C(=O)c1ccco1)C(C(=O)NC1CCCC1)c1cccnc1 (stereo not given),-1%,2%,8%,i,i,6%
Cc1cccc(NS(=O)(=O)c2ccccc2)n1,-1%,20%[11.4 µM],?,.,.,25µM*
CCOC(=O)N1CCC(c2cc(=O)n3[nH]c(-c4ccccc4)cc3n2)CC1,3%,-8%,-6%,.,.,25µM*
Cc1ccc2nsnc2c1S(=O)(=O)N(CCO)Cc1cc2cc3c(cc2[nH]c1=O)OCCO3,3%,0%,6%,1.8e-08M*,1.9e-08M*,-13%
O=C(N1CCOCC1)N1CCN(S(=O)(=O)c2ccccc2)C1,0%,5%,-5%,i,i,-3%
COc1ccccc1-c1c(C)nn2c(N3CCCCCC3)cc(C)nc12,-1%,?,?,.,.,?
CCCC(=O)Nc1cc2c(cc1C(=O)c1ccccc1)OCCO2,-1%,-11%,-1%,i,i,-8%
CCC(=O)/C=C/C1C(C)=CCCC1(C)C (stereo not given),-2%,5%,-9%,.,.,0%
CCOc1ccccc1C(=O)Nc1ccc2nc(N3CCN(c4ncccn4)CC3)cc(C)c2c1,2%,-23%,?,5.9e-08M*,6.6e-08M*,-3%
O=C(NCc1ccccn1)c1coc(=O)c(Br)c1,.,.,.,8.4e-07M*,7.7e-07M*,.
